Results filed as inconclusive are left out. Active and inactive are the calls of the source. The calls were made as follows: active = hit-call score of the fitted dose curve at least 0.9, where 1 is the maximum; inconclusive = response in the unintended direction; inactive = score below 0.9.
Read-out: xenobiotic metabolism (CYP1A1), CYP1A1 (gene 1543)
Assay: CLD_CYP1A1_6hr: CellzDirect (CLD) Gene Expression Assay for xenobiotic metabolism (CYP1A1) at 6 hours (AID 2283661);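 as to AC50: potency for transcript induction above DMSO vehicle baseline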
Description: CLD_6hr is a cell-based, multiplexed-readout assay that uses hepatocyte, a human liver primary cell, with measurements taken at 6 hours after chemical dosing in a 96-well plate.CLD_CYP1A1_6hr is one of 16 assay component(s) measured or calculated from the CLD_6hr assay. It is designed to make measurements of mRNA induction, a form of inducible reporter, as detected with chemiluminescence signals by Quantitative Nuclease Protection Assay (qNPA) technology.Data from the assay component CLD_CYP1A1_6hr was analyzed at the endpoint, CLD_CYP1A1_6hr, in the positive analysis fitting direction relative to DMSO as the negative control and baseline of activity. Using a type of inducible reporter, gain-of-signal activity can be used to understand changes in the reporter gene as they relate to the gene CYP1A1. Furthermore, this assay endpoint can be referred to as a primary readout. To generalize the intended target to other relatable targets, this assay endpoint is annotated to the cyp intended target family, where subfamily is xenobiotic metabolism.
Human hepatocyte cultures were treated daily for two consecutive days with fresh dosing solutions containing appropriate concentrations of the 320 ToxCast chemicals (chemical identities were blinded to CellzDirect and other ToxCast collaborators), vehicle control (0.2% DMSO), and positive control inducers as summarized in Table 1. Due to the large number of treatment groups and chemicals examined, the ToxCast chemicals were divided into two groups (spanning two independent cultures of hepatocytes from separate donor preparations (Hu778: ToxCast plates 1 and 2; Hu776: ToxCast plates 3 and 4). Each preparation of human hepatocyte cultures was treated with respective vehicle control, medium only control, set of six positive controls/reference chemicals for the five hepatic receptor pathways, and a subset of eight of the ToxCast chemicals (indoxacarb, pyrithiobac-sodium, norflurazon, cyhalofop-butyl, methomyl, thiram, acetochlor, and propiconazole). These replicate data, coupled with internal replicates designed within the blinded ToxCast chemical library, provided additional data to evaluate interindividual differences between hepatocyte preparations and their potential impact on chemical profiles.Cell morphology and integrity were evaluated using phase-contrast microscopy as an indicator of hepatocyte cell health (Tyson & Green, 1987). Cultures for each treatment group (i.e., media, vehicle [0.2% DMSO], positive control inducers [multiple concentrations], and the ToxCast chemicals [multiple concentrations]) were observed and cell morphology was assessed relative to vehicle control cultures at each harvest time point (0, 6, 24, or 48 h). […] Images were evaluated at the conclusion of the study to assess changes in cell integrity and account for the effects of chemical exposure on uncharacteristic changes in concentration-dependent gene expression profiles. The results from these determinations of apparent cytotoxicity were annotated (yes/no) alongside the corresponding qNPA data for reference.At the conclusion of each treatment period, hepatocyte cultures (96-well) were washed with 1 volume of HBSS, lysed by addition of 25 ul ArrayPlate lysis buffer (HTG, Tucson, AZ), and 70 ul/well of Denaturation Oil, denatured by incubation at 95C for 10 min, and frozen at approximately -70C until analysis by nuclease protection assay (qNPA) (Roberts et al., 2007). For qNPA analysis, cell lysates were thawed at 50C for approximately 30 min, qNPA probes were added, and samples were incubated at 95C for 10 min to begin the detection process by denaturing the target RNA, dissociating the duplexes and secondary structure hybridization. At the conclusion of the hybridization period, S1 nuclease reagent was added to each sample to digest all nonprotected nucleotides at 50C for 60-90 min. […]

Compound	outcome	AC50
C#CC(C)(C)NC(=O)c1cc(Cl)cc(Cl)c1	inactive	
CCCCOC(=O)c1ccccc1C(=O)O	inactive	
CCOP(=S)(OCC)Oc1ccc2c(C)c(Cl)c(=O)oc2c1	inactive	
Cc1nn(-c2cc(NS(C)(=O)=O)c(Cl)cc2Cl)c(=O)n1C(F)F	inactive	
CSc1nc(NC(C)C)nc(NC(C)C)n1		3.97 µM (active)
CCOP(=O)(SC(C)CC)N1CCSC1=O (stereo not given)	inactive	
CNC(=O)Oc1cccc2c1OC(C)(C)O2		2.94 µM (active)
C[N+]1(C)CCCCC1	inactive	
CC(C1CC1)C(O)(Cn1cncn1)c1ccc(Cl)cc1 (stereo not given)		0.0103 µM (active)
CCCSP(=O)(OCC)SCCC		1.9 µM (active)
Cc1cc(C2CC2)nc(Nc2ccccc2)n1		2.2 µM (active)
Nc1c(Cl)cc([N+](=O)[O-])cc1Cl		34.5 µM (active)
CCCSP(=O)(OCC)Oc1ccc(Br)cc1Cl (stereo not given)		10.2 µM (active)
COP(=O)(NC(C)=O)SC (stereo not given)	inactive	
CNC(=O)ON=C(C)SC	inactive	
Nc1nc(N)nc(NC2CC2)n1	inactive	
CCCCSP(=O)(SCCCC)SCCCC		2.38 µM (active)
FC(F)C(F)(F)OCC(Cn1cncn1)c1ccc(Cl)cc1Cl (stereo not given)		2.47 µM (active)
CC1=NNC(=O)N(/N=C/c2cccnc2)C1		20 µM (active)
C[Si](Cn1cncn1)(c1ccc(F)cc1)c1ccc(F)cc1		20 µM (active)

Compound	outcome	AC50
C#CCC1=C(C)C(OC(=O)C2C(C=C(C)C)C2(C)C)CC1=O (stereo not given)	inactive	
CCCCOC(=O)[C@@H](C)Oc1ccc(Oc2ccc(C#N)cc2F)cc1	inactive	
CN(C)[C@@H]1C(=O)C(C(N)=O)=C(O)[C@@]2(O)C(=O)C3=C(O)c4c(O)cccc4[C@@](C)(O)[C@H]3[C@H](O)[C@@H]12	inactive	
CSc1nnc(C(C)(C)C)c(=O)n1N	inactive	
CCOP(=O)(OCC)Oc1cc(C)nc(C(C)C)n1	inactive	
CCOP(=S)(OCC)Oc1cc(C)nc(C(C)C)n1		0.682 µM (active)
CCC(=O)Nc1ccc(Cl)c(Cl)c1		20 µM (active)
CCOC(=O)COc1cc(-c2nn(C)c(OC(F)F)c2Cl)c(F)cc1Cl	inactive	
CC(C)[C@H](C(=O)O[C@H](C#N)c1cccc(Oc2ccccc2)c1)c1ccc(Cl)cc1	inactive	
O=C(O)c1cc(Oc2ccc(C(F)(F)F)cc2Cl)ccc1[N+](=O)[O-]	inactive	
CON=C(C(=O)OC)c1ccccc1CON=C(C)c1cccc(C(F)(F)F)c1	inactive	
COP(=O)(OC)OC(Br)C(Cl)(Cl)Br (stereo not given)	inactive	
Cc1ccn2nc(S(=O)(=O)Nc3c(F)cccc3F)nc2n1	inactive	
CC(COc1ccc(Oc2ccccc2)cc1)Oc1ccccn1 (stereo not given)	inactive	
CCC(=NOC/C=C/Cl)C1=C(O)CC(C2CCOCC2)CC1=O (stereo not given)	inactive	
CCOP(=S)(OCC)OC(Cl)C(Cl)(Cl)Cl (stereo not given)	inactive	
COc1cccc(C(=O)NN(C(=O)c2cc(C)cc(C)c2)C(C)(C)C)c1C	inactive	
CCCOCC(=Nc1ccc(Cl)cc1C(F)(F)F)n1ccnc1		1.9 µM (active)
CC(Oc1cccc(Cl)c1)C(=O)O (stereo not given)	inactive	
CCOP(=S)(OCC)Oc1ccc([N+](=O)[O-])cc1		3.67 µM (active)

— PubChem BioAssay (EPA / NIEHS)
